Bioassay records: PubChem, National Center for Advancing Translational Sciences (NCATS)
NPR1 antag = blocks ANP-stimulated signaling of human Npr1 receptor; P16066; Potency, µM (highest dose often 46.3 µM), hits mostly inhibitors; 76,000 compounds, 1.6% hits; HEK293 hNpr1 GloSensor cGMP, ANP-stimulated luminescence; calls by dose curve; also: nearly all actives have a fitted effect of over 60% in size
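HEK293 cells stably expressing human Npr1 and cGMP GloSensor pGS-40F, loaded 2 h with 2% GloSensor reagent, given compound 30 min at room temperature. Luminescence read before and 20 min after 0.1 nM hNppA.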
FLuc inh = blocks purified firefly luciferase enzyme activity | Potency, µM (series often up to 115 µM), hits mostly inhibitors | purified P. pyralis luciferase, luminescence, biochemical | 76,000 compounds, 2.5% hits | P08659; also: nearly all actives have a fitted effect of over 65% in size
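Purified 10nM P. pyralis luciferase with 10uM D-luciferin and 10uM ATP in 50mM Tris acetate pH 7.5, 10mM Mg acetate, 0.01% Tween-20, 0.05% BSA. qHTS titration; luminescence read by CCD imager.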
3T3 cytotox = cytotoxic compounds in NIH 3T3 cells; NIH 3T3 viability, CellTiter-Glo ATP luminescence, 48-72 h; Potency, µM (doses to about 96.7 µM), usual class: inhibitors; 94,000 compounds, 4.3% hits; also: nearly all actives have a fitted effect of over 55% in size
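First NIH 3T3 cells are plated at 400 cells/well; next compound is pinned in; then plates incubate 48 or 72 hr at 37 °C; finally CellTiter-Glo is added and luminescence read after 10 min.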
HEK cytotox = cytotoxic compounds in HEK 293 cells; HEK 293 viability, ATP luminescence (CellTiter-Glo), 48-72 h; Potency, µM (series often up to 115 µM), hits mostly inhibitors; AID 1345083; 94,000 compounds, 6.6% hits; also: nearly all actives have a fitted effect of over 60% in size
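HEK 293 seeded at 250 cells/well receive compound via pintool. After 48 or 72 hr at 37 degree Celsius, 5% CO2 and 95% humidity, CellTiter-Glo is dispensed and luminescence read following 10 min at room temperature.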
A number is an active result; – = inactive; ? = inconclusive; · = no result shown; ! = a repeat was not active. The list is not random: actives were taken first. Their share in the collection is about 11%. Unless noted, calls follow the shape of the dose curve; as a rule, active = well fitted curve in the direction sought with a large enough effect; inconclusive = small, poorly fitted or top-dose-only effect, or another doubt; inactive = no such curve, though single readings can be large; an effect the other way counts as inactive or inconclusive.

SMILES | NPR1 antag | FLuc inh | 3T3 cytotox | HEK cytotox
CCOCCNC(=O)c1ccc(-c2ccc(OC)nn2)cc1 | · | · | ? | –
COC1C(=O)N(CC2CC2)C12CCN(C(=O)NCc1ccccc1)CC2 (stereo not drawn) | · | · | – | –
CN1CCC2(C1)CN(CC1CCOCC1)c1ccc(C(=O)NCC(F)(F)F)cc12 (stereo not drawn) | – | – | ? | –
O=C(O)CCCC(=O)N[C@H]1CO[C@H]2[C@@H]1OC[C@@H]2Nc1nccc(-c2ccc(-c3ccccc3)cc2)n1 | – | – | – | –
CC(C)CCN1CCc2c(n(CCOc3ccccc3)n(-c3ccccc3)c2=O)C1 | – | – | 100µM | ?
COc1cccc(CNC[C@H]2O[C@H](Cc3cc(CN4CCOCC4)on3)CC[C@@H]2O)c1 | – | – | – | –
COC(=O)c1cccc(C(=O)N[C@H]2CO[C@H]3[C@@H]2OC[C@H]3OC(=O)Nc2ccc(Oc3ccccc3)cc2)c1 | – | – | – | 10µM
c1cnc2cc(-c3nc(C4CCOC4)no3)ccc2n1 (stereo not drawn) | – | ? | – | –
COCc1ccc2c(c1)c(OC(C)(C)C(=O)N1CC(O)C1)nn2Cc1ccccc1 | – | – | 100µM | ?
Cc1c(CN(C)Cc2cccc3ncccc23)c(=O)n(-c2ccccc2)n1C | – | – | – | –
COc1ccc(-c2cc(-c3ccc4cn[nH]c4c3)cn3cncc23)cn1 | – | ? | 44.7µM | ?
C[S+](=O)([O-])CCn1ncc2cc(OCc3cccc(-c4ccoc4)c3)ccc21 | ? | ? | ? | 71µM
COCCn1c(=O)c(C(=O)N2CCN(C(=O)Cc3cccc(Cl)c3)CC2)nc2cccnc21 | · | · | – | –
CC(C)NC(=O)N1CCN(Cc2ccccc2-c2cccnc2)CC1 | · | · | – | –
COc1ccc(Cn2c(=O)c(C(=O)N3CCN(C(=O)C4CCCC4)CC3)nc3cccnc32)cc1 | · | · | – | –
CCNC(=O)N1CCCC(Cc2noc(-c3ccccc3)n2)C1 (stereo not drawn) | – | ? | – | 31.6µM
C=CCn1cc2c3c(cccc31)[C@H](CC(C)C)N[C@H](C(=O)NCCOC)C2 | – | ? | 89.1µM | 56.2µM
CN(CC(=O)N1CCCC(CCc2ccc(F)cc2)C1)C1CCNCC1 (stereo not drawn) | – | – | ? | ?
CN(c1cc(=O)c2ccnc(NCc3ccc4c(c3)OCO4)c2o1)C1CCOCC1 | – | – | 31.6µM | 89.1µM
O=C(NCCCc1ccccc1)c1nc2sccn2c1-c1cccc(C(F)(F)F)c1 | · | · | ? | 50.1µM
CC(C)CNc1ccc2c(n1)C(C)(C(=O)NC1CCC(O)CC1)CN(Cc1ccccc1)C2 (stereo not drawn) | – | – | 45µM | ?
Cc1ccccc1C(=O)NC1CCN(c2cc(-c3ccccc3)[nH]n2)C1 (stereo not drawn) | – | – | – | –
COc1cccc(CCC(=O)N2CCC(Cc3nc(-c4cnccn4)no3)CC2)c1 | – | – | – | –
COc1ccc(CN2CCc3nc(C(=O)NCc4ccncc4)oc3CC2)cc1 | ? | – | ? | ?
C=CCOc1c(OC)ccc2c1CN(Cc1ccccc1)C(=O)CCN2CC(O)Cc1ccccc1 (stereo not drawn) | · | · | ? | 50.1µM
SMILES | NPR1 antag | FLuc inh | 3T3 cytotox | HEK cytotox
COCCn1c(=O)c(C(=O)N2CCN(C(=O)c3ccc(C(F)(F)F)cc3)CC2)nc2cccnc21 | · | · | – | –
CN(C)c1cccc(-c2cnc(NC(=O)C3(c4ccccc4)CC3)c3c2CCO3)c1 | – | – | ? | ?
O=C(NCc1ccc(Cl)cc1)c1c[nH]c2cccnc12 | · | · | 16µM | 35µM
Cc1cc(-c2cnc3[nH]cc(CC(N)=O)c3c2)ccn1 | – | – | ? | –
CC(C)(C)OC(=O)N1CC(Nc2ccc(O)cc2)C1 | · | · | 28.2µM! | 44.7µM
CN(C)C(=O)CNC(=O)c1cccc(-c2ccc(C(F)(F)F)cc2)c1 | · | · | ? | 40µM
C=CCOC(=O)C1=C(C)N=C2SC=C(CC(=O)NCC(C)C)N2C1c1ccccc1Cl (stereo not drawn) | ? | – | – | ?
CCC(=O)N1CCN(c2nc3c(s2)CC(C(=O)Nc2cccc(C)c2C)CC3)CC1 (stereo not drawn) | – | – | ? | 39.8µM
COc1ccc(CN2CCC3(CC2)CC(c2cccc(C(F)(F)F)c2)=NO3)cc1 | – | – | ? | 50.1µM
COc1ccc(S(=O)(=O)N2CCc3c(C(=O)NCc4ccccn4)cccc32)cc1 | ? | – | ? | 35µM
